The whole screen tested about 53,000 sequences, of which about 3,700 (7%) were called active.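 The calls were made as follows: active = gene knockdowns whose robust z-score for IL-1 alpha signal is at least 2 or at most -2, so actives lie on both sides; inactive = the rest.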 The sample as a whole holds a higher share of actives than the screen did.
Assay: Components of the Cytosolic LPS Sensing Pathway: Gene Identification via Genome-wide siRNA Screen;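 also: robust z of the log signal after scaling to non-targeting control siRNA wells of the plate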
Conditions: RAW264.7 macrophages, IL-1a HTRF, actives lie on both sides, screened at 100 nM (by protocol), cells primed 5 h with Pam3CSK4 first
Procedure, shortened: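 Read-out: IL-1a HTRF on supernatant, divided by plate negative-control median ×100, log-transformed and converted to robust z-score. Cells were RAW264.7 given 100 nM siRNA, Pam3CSK4-primed 5 hours, then LipidA-transfected 24 hour.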

z-score, active:
CCAUAUACCCUCGAUGCCATT against Abhd16b -2.76, GGCGACAUGAAAGAAGGCATT against Klk6 2.61, GGUCUUCAUGGUCAAAGUGTT against Fzd10 2.11, GGUUCUUAGGAGUUAACUCTT against Klf16 2.71, CGACUAAGGAUGAAAAGCATT against Apbb1ip -3.04, GGCCUUCUAAAGCUGUGAUTT against 6330403K07Rik -2.7, GGCUGUGACUAUGUUGUGCTT against Top3b -2.15, GACAUUUGUAUGCAGUCAUTT against Vmn1r193 -2.65, GGAUCCUUAAUCGAUACACTT against Gng3 2.38, CCAUGAGAACCUGAUGAAUTT against Pag1 -2.38, CCAUCUUGACACCCAAACUTT against Olfr170 -3.09, GGCCAAAGUGGUGUGUUUCTT against Mta1 2.46

z-score, inactive:
GGAGAAAAGUACCAAGAUGTT against Ifi27l2b -1.15, GGUAACUUCAUGUGCAGCATT against Ldlrad3 -1.71, GGAUAUGUGUUCAUCCUGUTT against Lrrc18 0.0347, GGCUGUUACAAGAACGUAGTT against 5031434C07Rik -1.99, GGUUGGAUACUCGUCUUCATT against Olfr421-ps1 1.16, CCACAAGCUAAUACAUGCUTT against Ubac1 -1.37, GGAUGUAAAGAGGAAUCUCTT against Abca16 -0.748, CCUCGUAUUUAUACUCAGUTT against Gpr18 0.3, GGAGCAGGUAAACAUGUCUTT against Fpr-rs7 -0.218, GGUAAUGAGACGCGGUUUATT against Ina 0.202, GGUGAUUGCUGAAGACGAGTT against Fbxw8 -0.172, GGAAGCUAUGAACAAUACATT against Sulf2 0.00856, GGUCAAGGCUGUCAAGUUGTT against Wdr45b -0.13, GGAAGCUUACAUUGUGAAGTT against Unc5c -0.735, GGCAUUACAGUGUUUCUGCTT against Tgfbr1 -0.288, GGAAUCUUUAUCCACAUUCTT against Chst15 0.943, GGCAAAGUACUACGUGCAGTT against Sh3bp5 -0.225, GGAUUUUCAAUUCAUACCCTT against Psmb1 -0.189, GAACUUUUUUUCUGUGAACTT against Olfr175 -1.58, GGAGUCUUCUCAAUUUGACTT against Olfr1105 -0.617, GCAACUUACUUGAUCUGAATT against Ap2b1 -0.292, GGUCAGCAUCACCUACGAUTT against Prss8 -0.688, GAGUCUUACAUCAAGAAGATT against 9230106D20Rik 0.538, GCUCAAAUCGUACAAGUGUTT against Panx1 0.214, GGACAAAGAUAAUGGAAAATT against Erlec1 0.353, GGGUUGAUUUGGUGUUUUATT against Usp46 0.673, GGUAUAGUAGUGGAAGAUUTT against Uso1 0.341, ACCUGUGAUGGUGGAGACUTT against AF067061 0.577, GGACUUGUGAUUCAAGCAUTT against Rad23b 0.525, GCAUCAUGGUCACAAAUGGTT against Ncr1 -0.613, CCAGUAUUUGAGAAUUCUGTT against Gm4788 -0.763, GGAAAGGAUAAAGUAUAUCTT against Aspm -0.0167, CCAAGGGUCACCUAUUUUUTT against Kcna5 1.97, GGUUUCGUUGUUCUUGUUGTT against Ttc33 0.55, GCUGGUAUGACCAAGAGAATT against Mutyh 0.679, GCACCCAUAUCAACGAGGUTT against Olfr924 0.484, GCCCGAUUAAAAUAAAUUGTT against Arih2 0.636, CCCUAUAAAGAGAAAUUGGTT against Zfp663 -0.166, GGAUGCAUUUUUUCUGGAATT against Nop53 0.85, GGAAAGAAGAAGAGUCUAATT against Nucb2 0.994, GGCCCUGUGUUUAUCAAAGTT against Cntn3 0.814, GGUUGAUGAAAAAACUGUATT against Itsn2 0.755, CCUUUGUAACUGGAAUUCUTT against Olfr197 1.74, GGUUACAUAUCAGUUGAAATT against Slc35a3 0.032, GCUAAUGACACCACUUUUGTT against Aldh9a1 -0.379, GGAGGAACCCUCAUUUUAGTT against Prxl2c -0.897, CCCACUGGUUUGUUUAAACTT against Hbegf 0.555, GGCGAAAAGCCGUUCCAUUTT against E430018J23Rik 0.664, GGUGUGUGAACCAUGUGUGTT against Olfr157 -1.03, CCAGAUGCUCGAUUCAGUGTT against Crim1 -0.44, GGUUUGAAUUCAAGUUCAUTT against Klhl5 0.616, GGAAGGAGAACAUUCCUUUTT against Ces1d -0.198, GGAAGGAAAACCUUUCAACTT against Cyp2j6 0.975, GCUCACAACAUGAGAGUCATT against Atp6v0e -0.539, CCUUCCUUACCUACGUGAGTT against Nup88 1.71, GGGAAUUUAUGCAUUAGCATT against Kif2a 0.111

— PubChem BioAssay AID1508600 (Functional Genomics Laboratory (NCATS/FGL), 2020)
